# Laboratory results reported in PubChem BioAssay AID778 (Sanford-Burnham Center for Chemical Genomics, 2007).
# Out of some 96,000 compounds screened, about 20,000 (21%) were called active. Only a sample is shown. Values without a mark were called inactive.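 Rule for the calls: active = CYP2C19 inhibition above a set limit at 5 µM in the primary screen (cut at about 50% in these data); inactive = the rest.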
# Biological target: Cytochrome P450 2C19 (Homo sapiens) (UniProt P33261)
# Assay: blockers of cytochrome P450 2C19 activity – biochemical, luminescence, ADME assay, primary screen (AID 778);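 note: plate controls were negative control wells for no effect and 2.5 mM tranylcypromine positive control for full effect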
# Settings: CYP2C19 Supersomes, luciferin-H EGE luminescence, 30 min; at 5 µM; stronger effect = higher value
# Chain of Cytochrome P450 2C19 (Homo sapiens) (P33261 whole entry, looked up): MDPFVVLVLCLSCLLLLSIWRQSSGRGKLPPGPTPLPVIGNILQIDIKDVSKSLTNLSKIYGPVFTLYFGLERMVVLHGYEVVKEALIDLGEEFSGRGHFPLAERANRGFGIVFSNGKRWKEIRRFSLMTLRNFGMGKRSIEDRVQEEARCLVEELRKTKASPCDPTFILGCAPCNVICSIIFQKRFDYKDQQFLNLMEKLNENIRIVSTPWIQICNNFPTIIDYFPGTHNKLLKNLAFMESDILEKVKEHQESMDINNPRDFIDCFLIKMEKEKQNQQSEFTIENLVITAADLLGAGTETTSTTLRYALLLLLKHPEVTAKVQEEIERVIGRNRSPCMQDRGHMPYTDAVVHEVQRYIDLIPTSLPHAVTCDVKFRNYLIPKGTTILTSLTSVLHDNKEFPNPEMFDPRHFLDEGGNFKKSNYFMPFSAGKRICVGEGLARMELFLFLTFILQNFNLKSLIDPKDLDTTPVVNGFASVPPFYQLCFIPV
row,SMILES,inhibition
1,Cc1ccc(-c2nc3ccccc3[nH]2)cc1N,47%
2,Cc1cc(C(=O)N2CCN(c3ccccn3)CC2)c(C)o1,56.8% (active)
3,Cc1cc(C)c2c3c(sc2n1)C(c1ccccc1)C(C#N)=C(N)O3 (stereo not drawn),-7.9%
4,Cc1cc(N2CCN(Cc3ccc4c(c3)OCO4)CC2)n2ncnc2n1,8.7%
5,COc1ccc(OC)c(/C=N/NC(=O)CSc2nnc(C)n2-c2ccccc2)c1,23.2%
6,CCSC(C)CC1C/C(=N/O)c2c(C)noc2C1 (stereo not drawn),40.9%
7,CN(C)CCNC(=O)C(C(=O)c1ccccc1)n1ccccc1=O (stereo not drawn),-10.3%
8,Cc1nn(C)cc1C(=O)NNC(=S)Nc1ccc(Cl)cc1,8.5%
9,CC(C)Cc1nc(N2CCOCC2)c(C#N)c2c1CCC2,39.8%
10,CC(=O)N(CN1C(=O)C2CC=CCC2C1=O)c1cccc(Cl)c1 (stereo not drawn),46.5%
11,NC(=O)N1CCCC1C(=O)Nc1ccc(Cl)c(Cl)c1 (stereo not drawn),54.3% (active)
12,CCOc1nc(NCCN2CCOCC2)nc(Nc2ccc(C)cc2)n1,11.1%
13,COc1ccc(CN(C(=O)c2cccs2)c2nccs2)cc1OC,100% (active)
14,CCOC(=O)c1c(-c2ccc(C)cc2C)csc1NC(=O)CSc1nnnn1C,27.2%
15,CCOC(=O)c1ccn(-c2nc(-c3ccco3)cc(C(F)(F)F)n2)n1,9.7%
16,CN(C)c1ccc(CNC23CN4CN(CN(C4)C2)C3)cc1,0.2%
17,Cn1nc(C(F)(F)F)c(C(=O)Nc2cccc(C(F)(F)F)c2)c1SCc1ccc(Cl)cc1,87.4% (active)
18,COc1ccc(S(=O)(=O)Nc2ccc(F)cc2)c(C)c1C,94.9% (active)
19,CCS(=O)(=O)c1ccc2c(c1)N(S(=O)(=O)c1ccccc1)CC(C(=O)O)O2 (stereo not drawn),0.1%
20,COc1ccc(OC)c2[nH]c(=O)c(CCNC(=O)C(C)(C)C)cc12,13.1%
21,CC(Sc1nnc(Cc2ccc([N+](=O)[O-])cc2)o1)C(N)=O (stereo not drawn),16.6%

row,SMILES,inhibition
1,O=[N+]([O-])c1ccc(NCCCN2CCOCC2)c(Cl)c1,52% (active)
2,Cn1ncc2c(Nc3cccc4ccccc34)ncnc21,12.9%
3,COc1ccccc1OCCNc1cc(N2CCOCC2)ccc1[N+](=O)[O-],60.3% (active)
4,Cn1c(=O)n(C)c2cc(C(=O)Nc3ccc4c(c3)OCO4)ccc21,-13.9%
5,CC1C/C(=N/NC(=O)c2cccs2)CC(C)(C)C1 (stereo not drawn),41.9%
6,CC(CO)N1CCS(=O)(=O)CC1 (stereo not drawn),-1.3%
7,COc1ccc(-n2ncc3c(N4CCCc5ccccc54)ncnc32)cc1,12.3%
8,CON(C)S(=O)(=O)c1ccc2c(c1)NC(=O)C1CCCN21 (stereo not drawn),4.3%
9,Cc1ccc(N2C(=O)CC(NCc3ccc4c(c3)OCO4)C2=O)cc1Cl (stereo not drawn),85% (active)
10,O=c1[nH]c(=O)n(Cc2ccco2)c2c1C(C(F)(F)F)(C(F)(F)F)N=C(c1ccco1)N2,-12.6%
11,CCN1CCN(C(=O)c2ccccc2N(C)S(=O)(=O)c2ccc(C)cc2)CC1,-7.6%
12,COc1ccc(C)cc1NC(=O)CCS(=O)(=O)c1cccc2nonc12,82.1% (active)
13,CCOc1ccc2[nH]c(=O)c(C(c3nnnn3CCOC)N3CCOCC3)cc2c1 (stereo not drawn),11.5%
14,CCCc1cc(=O)n2[nH]c(SCc3ccccc3)nc2n1,1.2%
15,COC(=O)c1cc(C(=O)CSc2nc(C)cc(C)n2)ccc1O,23.3%
16,O=C(c1ccccc1)c1cccn1CC(=O)N1CCN(c2ccc(F)cc2)CC1,33.3%
17,CC1CCN(C(=O)Cn2cc(C(=O)c3ccco3)c3ccccc32)CC1,17.1%
18,CC1=NC2(CCCc3c2no[n+]3[O-])N(O)C1(C)C (stereo not drawn),-17.9%
19,O=C(N/N=C\c1cccc(Br)c1)c1ccccc1-n1cccc1,73.3% (active)
20,Cc1nc(CNS(=O)(=O)c2cccnc2)cs1,19.3%
21,CCOC(=O)c1ccc(COC(=O)CCc2nc(-c3ccccc3)c(-c3ccccc3)o2)cc1,34.1%

row,SMILES,inhibition
1,COc1ccc2c(Cl)c(-c3nnco3)sc2c1,19%
2,COc1ccc(-c2noc(-c3ccc(C)cc3)n2)cc1,6.2%
3,CCCC(CCC(=O)OC)(C(=O)OCC)c1csc(N)n1 (stereo not drawn),73.6% (active)
4,Nn1c(Cc2cccc3ccccc23)nnc1SCC(=O)N1CC(=O)Nc2ccccc21,-8.7%
5,CCC(C(=O)NC1CCCC1)N(C(=O)c1snc(C(N)=O)c1N)c1ccc2c(c1)OCCO2 (stereo not drawn),-2.4%
6,CC(=O)Nc1cccc2c1[n+]([O-])c(C)c(C)[n+]2[O-],5%
7,C=CCn1c(N)c(C(=O)OCC(C)C)c2nc3ccccc3nc21,18.5%
8,Cc1cc(C)c(C)c(S(=O)(=O)Nc2ccc(O)cc2)c1C,50.9% (active)
9,CCn1cc(C(=O)N2CCN(Cc3ccc4c(c3)OCO4)CC2)c2cc(OC)c(OC)cc2c1=O,29.5%
10,O=C(Nc1ccc2c(c1)OCCO2)C(c1ccc(F)cc1)N1CCCCC1 (stereo not drawn),56.5% (active)
11,Cc1ccc(C(=O)NC2CC(C)(C)NC(C)(C)C2)c(C)c1,-14.1%
12,CCN1CCCC1CNC(=O)Cn1cnc2ccc(S(=O)(=O)N3CCC(C)CC3)cc2c1=O (stereo not drawn),-0.8%
13,COc1ccc(OC)c(NC(=O)CSc2nc3cccnc3n2C)c1,40.2%
14,CCOC(=O)c1ccc(NC(=O)CSc2ncccn2)cc1,26.9%
15,O=C(c1cccc(S(=O)(=O)N2CCOCC2)c1)N1CCOCC1,-6.3%
16,c1ccc(Nc2nc(N3CCOCC3)c3ccccc3n2)cc1,55.6% (active)
17,c1ccc2cc(OCCN3CCCC3)ccc2c1,4.2%
18,Clc1ccc(Cl)c(Oc2ccc(Oc3nc(Cl)ccc3Cl)cc2)n1,-4.8%
19,Cc1cccc(N2CCN(C(=O)C3CCN(S(=O)(=O)c4cnc[nH]4)CC3)CC2)c1C,7.9%
20,CCc1ccc(C(=O)CSc2nnc(C)c(=O)[nH]2)cc1,19.3%
21,Cn1c(SCc2c(F)cccc2Cl)nnc1-c1cnccn1,25.9%
